The results in this text go back to PubChem BioAssay (NCI).

Molecules are shown by their SMILES. The panel holds about 79,000 compounds, 15% with a hit somewhere; the sample as a whole holds those more often. Unmarked numbers belong to inactive results. Activity calls are given as the source filed them. Rule as the data show it: active = growth inhibition above about 70%; inactive = the rest.

This test is described as follows: NCI Yeast Anticancer Drug Screen. Data for the mlh1 rad18 strain (AID 175). The note with it: S. cerevisiae mlh1 rad18 strain growth inhibition; at 50.0 µM; stronger effect = higher value. The essentials:
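Test agents were incubated with a yeast strain of defined genotype (DNA damage repair defect). Inhibition of growth was derived by comparison with vehicle-exposed cultures.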
`O=[N+]([O-])c1ccc(-c2nnc(C34CC5CC(CC(C5)C3)C4)o2)cc1`: the growth inhibition was -30.1%.

With `Clc1cccc(Cl)c1C1SCc2nc3ncccc3n21` (stereo not given), the growth inhibition was 0.4%.

`COc1c2ccoc2c(OC)c2oc(=O)ccc12`: the growth inhibition is -2.45%.

`N#Cc1cccc(O)c1`: the growth inhibition was 12%.

In the case of `CCOC(=O)c1c(SC(=O)c2ccc(C(C)(C)C)cc2)n(-c2ccccc2)c(=S)n(-c2ccccc2)c1=O`, the growth inhibition is 18.9%.

On to `CCOC(=O)/C=C/c1ccc(OCC)cc1`, for which the growth inhibition is -21%.

Turning to `O=C(c1ccc(F)cc1)c1ccc2ccccc2c1C(=O)O`, the growth inhibition was -11.3%.

Take `CC(=O)O[C@H]1CC[C@@]2(C)[C@@H](CC[C@@H]3[C@@H]2CC[C@]2(C)[C@@H](C(=O)CCC(F)(F)F)CC[C@@H]32)C1`: the growth inhibition was 18.9%.

For the molecule `Nc1cc(=O)[nH]c(NCCCC(N)C(=O)O)n1` (stereo not given), the growth inhibition was 8.9%.

On to `O=[N+]([O-])c1cc(Br)c2ccccc2c1`, for which the growth inhibition is 15.1%.

With `Cc1ccc(-n2cnc3c(Cl)ncnc32)cc1[N+](=O)[O-]`, the growth inhibition was 10.9%.

On to `C/C(=N\NC(=S)NC(C)C)c1nc2ncccc2[nH]1`, for which the growth inhibition is -25.8%.

`Cc1ccc(COC(=O)Nc2ccc(C)c(NC(=O)OCc3ccc(C)cc3)c2)cc1`: the growth inhibition was 30.1%.

On to `NCCSS(=O)(=O)CCN`, for which the growth inhibition is 3.4%.

As for `CN(/N=C/c1ccccc1)c1nnnn1-c1ccccc1`, the growth inhibition was 9.9%.

Turning to `CCOC(CCCl)c1ccc(C)cc1` (stereo not given), the growth inhibition was -20.5%.

On to `CCOc1cc(N)nc(N)n1`, for which the growth inhibition is -7.75%.

With `O=C1CSC(c2ccc(Br)cc2)N1c1nncs1` (stereo not given), the growth inhibition is 23.3%.

In the case of `O/N=C1\CCCCC1C(NO)c1ccccc1` (stereo not given), the growth inhibition was 9.35%.

`CN(/N=C/c1cccs1)c1ccc([N+](=O)[O-])cc1[N+](=O)[O-]`: the growth inhibition is -10.8%.

Turning to `CN(C)CC1OCCc2ccccc21` (stereo not given), the growth inhibition is 10%.

Turning to `C/C(=N\N=Nc1ccc(N(C)C)cc1)c1ccccc1`, the growth inhibition is 9.1%.

`NC(=S)NNC(=S)NC(=O)c1ccco1`: the growth inhibition is -18.7%.

Take `O=C1CCN2CCC(=O)c3c2c(cc2ccccc32)N1`: the growth inhibition was -12.6%.

On to `CC1(C)C(=O)N2c3ccccc3C3(CC(N4C(=O)c5ccccc5C4=O)C(=O)O3)C2N1C(=O)OCc1ccccc1` (stereo not given), for which the growth inhibition was -13.1%.

Take `O=C(Nc1ccc([N+](=O)[O-])cc1)Nc1nccnn1`: the growth inhibition is -0.8%.

Consider `CN(NC(=O)CCCl)C1=NCCN1`, for which the growth inhibition is 16.7%.

With `Cc1cc(N=Nc2ccc(N=Nc3ccc(S(=O)(=O)O)cc3)cc2)cc(C(=O)O)c1O`, the growth inhibition is 4.25%.

Take `O=[N+]([O-])c1cc(Cl)c(Cl)c(Cl)c1Cl`: the growth inhibition was 31.4%.

In the case of `O=C1C(c2ccccc2)C(c2ccccc2)C(c2ccccc2)C1c1ccccc1` (stereo not given), the growth inhibition was 5.65%.

Regarding `O=[N+]([O-])c1ccc(-c2ccccc2CO)cc1`, the growth inhibition was -26.6%.

Take `CCCC(O)C(=O)C(CCC)N(CC)CC` (stereo not given): the growth inhibition is -4.9%.

In the case of `O=C(NCCNc1ccccc1)C12CC3CC(CC(C3)C1)C2`, the growth inhibition is 9.5%.

Turning to `Clc1ccc([I+]c2ccc(Cl)cc2)cc1`, the growth inhibition is 97.2% (active).

`[N-]=[N+]=NS(=O)(=O)CCc1ccc(Cl)cc1`: the growth inhibition is 4.85%.

With `CCCCC(CC)C(C(C)=O)N(C)C` (stereo not given), the growth inhibition is 4.75%.

On to `CCC1(C)CC(C)(C)c2ccc(C)cc21` (stereo not given), for which the growth inhibition was -2.25%.

As for `Brc1cccc2c(SCCCCCCSc3c4ccccc4nc4c(Br)cccc34)c3ccccc3nc12`, the growth inhibition was 5.85%.

In the case of `O=C(O)c1[nH]ncc1[N+](=O)[O-]`, the growth inhibition was 2.8%.

Regarding `O=C(O)CCBr`, the growth inhibition is 43.8%.
